# Source: PubChem BioAssay AID1159580 (chemical genetic matrix, 2015)
# Where “and” joins values, the source holds several entries; their conditions need not be identical. Equal entries are not always repeated. In all, about 5,500 compounds went through this assay and about 2,000 (36%) were called active. Roughly 18% stayed inconclusive and do not appear here. Some of the results follow. Unmarked numbers belong to inactive results. No stated cut-off is given here; in the data, active means normalized growth mostly below about 0.91 (no sharp cut-off); inconclusive means no clear call, values can overlap the other calls; inactive means mostly above about 0.92.
# Experiment: chemical genetic growth profiling, strain panel (AID 1159580);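 further: tested at 20 µM; growth read once vehicle control cultures reached saturation at 30 °C; 1 = growth at the plate median or of vehicle wells; lower values mean less growth of the strain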
# Conditions: growth OD
smiles,measurement,setting,value
O=C(CCCN1CCC2(CC1)C(=O)NCN2c1ccccc1)c1ccc(F)cc1,normalized growth,"S. cerevisiae deletion strains, locus YKL009W, strain mrt4, hits give low values",0.977
same,normalized growth,"S. cerevisiae deletion strains, locus YKL068W, hits give low values",0.99
same,normalized growth,"S. cerevisiae deletion strains, locus YKL085W, strain MDH1 (second series), hits give low values",0.986
same,normalized growth,"S. cerevisiae deletion strains, locus YKL085W, strain MDH1, hits give low values",0.986
same,normalized growth,"S. cerevisiae deletion strains, locus YKL160W, strain elf1, hits give low values",0.946
same,normalized growth,"S. cerevisiae deletion strains, locus YKL190W, strain CNB1, hits give low values",0.99
same,normalized growth,"S. cerevisiae deletion strains, locus YKR001C, strain vps1, hits give low values",0.999
same,normalized growth,"S. cerevisiae deletion strains, locus YKR026C, strain gcn3, hits give low values",0.985
same,normalized growth,"S. cerevisiae deletion strains, locus YKR091W, strain srl3, hits give low values",0.97
same,normalized growth,"S. cerevisiae deletion strains, locus YLL001W, strain dnm1, hits give low values",1.01
same,normalized growth,"S. cerevisiae deletion strains, locus YLL026W, hits give low values",0.978
same,normalized growth,"S. cerevisiae deletion strains, locus YLL041C, strain sdh2, hits give low values",0.988
same,normalized growth,"S. cerevisiae deletion strains, locus YLR027C, strain aat2, hits give low values",0.99
same,normalized growth,"S. cerevisiae deletion strains, locus YLR039C, strain RIC1, hits give low values",0.995
same,normalized growth,"S. cerevisiae deletion strains, locus YLR058C, strain SHM2, hits give low values",0.975
same,normalized growth,"S. cerevisiae deletion strains, locus YLR102C, strain apc9, hits give low values",0.995
same,normalized growth,"S. cerevisiae deletion strains, locus YLR113W, strain HOG1, hits give low values",1.01
same,normalized growth,"S. cerevisiae deletion strains, locus YLR221C, strain rsa3, hits give low values",1.02
same,normalized growth,"S. cerevisiae deletion strains, locus YLR258W, strain gsy2, hits give low values",0.986
same,normalized growth,"S. cerevisiae deletion strains, locus YLR262C, strain YPT6 (second series), hits give low values",0.995
same,normalized growth,"S. cerevisiae deletion strains, locus YLR262C, strain YPT6, hits give low values",0.955
same,normalized growth,"S. cerevisiae deletion strains, locus YLR268W, strain sec22, hits give low values",0.93
same,normalized growth,"S. cerevisiae deletion strains, locus YLR320W, strain mms22, hits give low values",0.993
same,normalized growth,"S. cerevisiae deletion strains, locus YLR330W, strain CHS5, hits give low values",1
same,normalized growth,"S. cerevisiae deletion strains, locus YLR342W, strain FKS1 (second series), hits give low values",1.04
same,normalized growth,"S. cerevisiae deletion strains, locus YLR342W, strain FKS1, hits give low values",0.972
same,normalized growth,"S. cerevisiae deletion strains, locus YLR357W, strain rsc2, hits give low values",0.953
same,normalized growth,"S. cerevisiae deletion strains, locus YLR370C, strain arc18, hits give low values",0.98
same,normalized growth,"S. cerevisiae deletion strains, locus YLR371W, strain rom2, hits give low values",0.991
same,normalized growth,"S. cerevisiae deletion strains, locus YLR384C, strain iki3, hits give low values",0.982
same,normalized growth,"S. cerevisiae deletion strains, locus YLR418C, strain cdc73, hits give low values",0.976
same,normalized growth,"S. cerevisiae deletion strains, locus YML016C, strain PPZ1, hits give low values",0.995
same,normalized growth,"S. cerevisiae deletion strains, locus YML032C, strain rad52, hits give low values",0.991
same,normalized growth,"S. cerevisiae deletion strains, locus YML120C, strain ndi1, hits give low values",0.984
same,normalized growth,"S. cerevisiae deletion strains, locus YML124C, strain tub3, hits give low values",0.989
same,normalized growth,"S. cerevisiae deletion strains, locus YMR058W, strain fet3, hits give low values",0.987
same,normalized growth,"S. cerevisiae deletion strains, locus YMR078C, strain ctf18, hits give low values",0.985
same,normalized growth,"S. cerevisiae deletion strains, locus YMR125W, strain sto1, hits give low values",1
same,normalized growth,"S. cerevisiae deletion strains, locus YMR129W, hits give low values",0.965
same,normalized growth,"S. cerevisiae deletion strains, locus YMR205C, strain PFK2, hits give low values",1.05
same,normalized growth,"S. cerevisiae deletion strains, locus YMR223W, strain ubp8, hits give low values",0.992
same,normalized growth,"S. cerevisiae deletion strains, locus YMR231W, strain pep5, hits give low values",0.988
same,normalized growth,"S. cerevisiae deletion strains, locus YMR307W, strain GAS1, hits give low values",1.08 and 1.02
same,normalized growth,"S. cerevisiae deletion strains, locus YNL067W, strain RPL9B, hits give low values",0.985
same,normalized growth,"S. cerevisiae deletion strains, locus YNL071W, strain lat1, hits give low values",0.995
same,normalized growth,"S. cerevisiae deletion strains, locus YNL128W, strain TEP1, hits give low values",0.989
same,normalized growth,"S. cerevisiae deletion strains, locus YNL153C, strain GIM3, hits give low values",0.969
same,normalized growth,"S. cerevisiae deletion strains, locus YNL175C, strain NOP13, hits give low values",1.01
same,normalized growth,"S. cerevisiae deletion strains, locus YNL183C, strain NPR1, hits give low values",0.934
same,normalized growth,"S. cerevisiae deletion strains, locus YNL197C, strain WHI3, hits give low values",1.01
same,normalized growth,"S. cerevisiae deletion strains, locus YNL209W, strain ssb2, hits give low values",0.998
same,normalized growth,"S. cerevisiae deletion strains, locus YNL224C, strain SQS1, hits give low values",1.01
same,normalized growth,"S. cerevisiae deletion strains, locus YNL233W, strain BNI4, hits give low values",0.994
same,normalized growth,"S. cerevisiae deletion strains, locus YNL248C, strain rpa49, hits give low values",0.928
same,normalized growth,"S. cerevisiae deletion strains, locus YNL250W, strain rad50, hits give low values",0.972
same,normalized growth,"S. cerevisiae deletion strains, locus YNL271C, strain bni1, hits give low values",1
same,normalized growth,"S. cerevisiae deletion strains, locus YNL298W, strain CLA4, hits give low values",0.999
same,normalized growth,"S. cerevisiae deletion strains, locus YNL307C, strain MCK1, hits give low values",0.989
same,normalized growth,"S. cerevisiae deletion strains, locus YNL322C, strain KRE1 (second series), hits give low values",0.968
same,normalized growth,"S. cerevisiae deletion strains, locus YNL322C, strain KRE1, hits give low values",0.999
same,normalized growth,"S. cerevisiae deletion strains, locus YNR049C, strain mso1, hits give low values",0.955
same,normalized growth,"S. cerevisiae deletion strains, locus YNR052C, strain pop2, hits give low values",0.999
same,normalized growth,"S. cerevisiae deletion strains, locus YOL006C, strain TOP1, hits give low values",0.903
same,normalized growth,"S. cerevisiae deletion strains, locus YOL012C, strain htz1",1.37
same,normalized growth,"S. cerevisiae deletion strains, locus YOL147C, strain pex11, hits give low values",0.999
same,normalized growth,"S. cerevisiae deletion strains, locus YOR001W, strain rrp6, hits give low values",0.984
same,normalized growth,"S. cerevisiae deletion strains, locus YOR061W, strain CKA2, hits give low values",0.964
same,normalized growth,"S. cerevisiae deletion strains, locus YOR069W, strain VPS5, hits give low values",0.999
same,normalized growth,"S. cerevisiae deletion strains, locus YOR070C, strain gyp1, hits give low values",0.986
same,normalized growth,"S. cerevisiae deletion strains, locus YOR080W, strain dia2, hits give low values",0.96
same,normalized growth,"S. cerevisiae deletion strains, locus YOR083W, strain WHI5 (second series), hits give low values",1.03
same,normalized growth,"S. cerevisiae deletion strains, locus YOR083W, strain WHI5, hits give low values",0.879 (active)
same,normalized growth,"S. cerevisiae deletion strains, locus YOR106W, strain vam3, hits give low values",0.959
same,normalized growth,"S. cerevisiae deletion strains, locus YOR136W, strain idh2, hits give low values",0.98
same,normalized growth,"S. cerevisiae deletion strains, locus YOR144C, strain elg1, hits give low values",0.994
same,normalized growth,"S. cerevisiae deletion strains, locus YOR184W, strain ser1, hits give low values",0.983
same,normalized growth,"S. cerevisiae deletion strains, locus YOR231W, strain MKK1, hits give low values",1
same,normalized growth,"S. cerevisiae deletion strains, locus YOR265W, strain rbl2, hits give low values",0.956
same,normalized growth,"S. cerevisiae deletion strains, locus YOR270C, strain vph1, hits give low values",0.972
same,normalized growth,"S. cerevisiae deletion strains, locus YOR290C, strain snf2, hits give low values",0.944
same,normalized growth,"S. cerevisiae deletion strains, locus YOR316C, strain cot1, hits give low values",0.986
same,normalized growth,"S. cerevisiae deletion strains, locus YPL051W, strain arl3, hits give low values",0.974
same,normalized growth,"S. cerevisiae deletion strains, locus YPL055C, strain LGE1, hits give low values",0.909 and 0.983
same,normalized growth,"S. cerevisiae deletion strains, locus YPL078C, strain atp4, hits give low values",0.964
same,normalized growth,"S. cerevisiae deletion strains, locus YPL106C, strain sse1, hits give low values",0.965
same,normalized growth,"S. cerevisiae deletion strains, locus YPL240C, strain hsp82, hits give low values",0.99
same,normalized growth,"S. cerevisiae deletion strains, locus YPL241C, strain CIN2, hits give low values",1.01
same,normalized growth,"S. cerevisiae deletion strains, locus YPL256C, strain CLN2, hits give low values",1.02
same,normalized growth,"S. cerevisiae deletion strains, locus YPR119W, strain clb2, hits give low values",0.987
same,normalized growth,"S. cerevisiae deletion strains, locus YPR141C, strain kar3, hits give low values",1
same,normalized growth,"S. cerevisiae deletion strains, locus YPR163C, strain tif3, hits give low values",1
same,normalized growth,"S. cerevisiae deletion strains, locus YPR167C, strain met16, hits give low values",0.999
same,normalized growth,"S. cerevisiae deletion strains, strain wtn01, hits give low values",0.987
same,normalized growth,"S. cerevisiae strains, strain wild type, hits give low values",0.99
